# Source: PubChem (National Center for Advancing Translational Sciences (NCATS))
# Most compounds without a hit are left out; they make up all but 9.2% or so of the library.
# ELG1 genotoxic – induces genotoxicity in HEK293T cells with luciferase-tagged ELG1 | HEK293T ELG1-luciferase reporter, luminescence, 16 h | actives 1.3% (n = 330,000) | Potency, µM (top dose mostly 46 µM), for inactives: top-dose activity change, positive = activation, actives largely listed as activators; further: % of control where 0% means no effect; nearly all actives have a fitted effect of over 60% in size
#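 After overnight (16 hr) compound treatment at 37 °C, ELG1-luciferase HEK293T cells were lysed with ONE-Glo; luminescence quantified 30 min later at room temperature.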
# Rab9 prom act – Rab9 promoter activation | Potency, µM (top dose mostly 9.22 µM), for inactives: at the top dose activation, negative = inhibition, most hits filed as activators | actives 2.8% (n = 320,000) | Huh7 Rab9 promoter-luciferase reporter, luminescence, 24 h; further: % of control where 0% means no effect; nearly all actives have a fitted effect of over 60% in size
#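 Luciferase signal after 10 min detection reagent at ambient indicates Rab9 promoter upregulation; stably transfected Huh7 cells were treated 24 h with compound in DMSO at 37 °C, 5% CO2.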
# FLuc counter – counter-screen for miR-21 project: firefly luciferase inhibitors or activators | purified FLuc, Km substrates, luminescence inhibition | Potency, µM (doses to about 57.5 µM), inactives show top-dose activity change, negative = inhibition, usual class: inhibitors | actives 6.9% (n = 360,000);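 further: plate controls were vehicle for no effect and reference inhibitor for full effect; nearly all actives have a fitted effect of over 55% in size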
# Target sequence (P08659 whole entry, looked up): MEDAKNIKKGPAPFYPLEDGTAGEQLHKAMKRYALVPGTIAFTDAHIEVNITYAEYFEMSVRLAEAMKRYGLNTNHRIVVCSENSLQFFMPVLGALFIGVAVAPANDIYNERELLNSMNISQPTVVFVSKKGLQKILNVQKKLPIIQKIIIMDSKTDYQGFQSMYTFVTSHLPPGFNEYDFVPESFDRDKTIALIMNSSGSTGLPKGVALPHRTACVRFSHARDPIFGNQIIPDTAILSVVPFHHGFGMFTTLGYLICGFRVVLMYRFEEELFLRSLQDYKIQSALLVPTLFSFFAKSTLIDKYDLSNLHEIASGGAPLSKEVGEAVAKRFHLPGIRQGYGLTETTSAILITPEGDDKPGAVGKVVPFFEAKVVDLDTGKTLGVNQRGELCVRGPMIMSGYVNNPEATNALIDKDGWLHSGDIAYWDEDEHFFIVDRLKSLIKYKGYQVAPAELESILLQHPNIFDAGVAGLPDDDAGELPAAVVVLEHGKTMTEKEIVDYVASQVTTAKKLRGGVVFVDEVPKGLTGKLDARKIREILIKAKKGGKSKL
#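 Purified P. pyralis luciferase (10nM final) with 10uM D-luciferin and 10uM ATP (Km levels) in 50mM Tris acetate pH 7.5, 10mM Mg acetate, 0.01% Tween-20, 0.05% BSA; qHTS 6-point titration, ~60 µM downward; luminescence read.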
# SMN2 splice up – SMN2 splice variant enhancement | HEK293 SMN2-luciferase splicing reporter, luminescence, 30-36 h | Potency, µM (series often up to 46.1 µM), inactives show at the top dose activity change, positive = activation, most hits filed as activators | actives 2.8% (n = 210,000) | AID 1458; further: % of control where 0% means no effect; nearly all actives have a fitted effect of over 55% in size
#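 HEK293 cells carry an SMN2 […]–luciferase reporter in which exon 7 inclusion puts luciferase in frame. Cells were plated 10-12 h before compound addition, then incubated 30-36 h at 37C. ONE-Glo luminescence was read; sodium butyrate at 4.5 mM final served as control.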
# ELG1 DNA repair – inhibitors of ELG1-dependent DNA repair in HEK293T cells. HEK293T ELG1-luciferase reporter, luminescence, 16 h; DNA damage induced by 5-fluorouridine. Potency, µM (titrated, usually from 46.1 µM), for inactives: at the highest dose activity change, negative = inhibition, usual class: inhibitors. actives 2.3% (n = 330,000). AID 504467; further: on the % scale 0 is the no-effect control and ±100 the full control effect; nearly all actives have a fitted effect of over 55% in size
#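 Luminescence from the luciferase reporter, measured 30 min after ONE-Glo reagent at room temperature, was the read-out. Beforehand, 2,000 cells per well were exposed for 16 hr at 37 °C to 5-fluorouridine together with compound or vehicle.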
# NPC1 prom act – activates the NPC1 promoter; Huh7 NPC1 promoter luciferase reporter, 24 h; Potency, µM (top dose mostly 9.22 µM), for the others: at the highest dose activation, hits mostly activators; actives 2.4% (n = 320,000); further: % of control where 0% means no effect; nearly all actives have a fitted effect of over 60% in size
#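 Luminescence from an NPC1 promoter-driven luciferase reporter in stably transfected Huh7 cells was measured after 24 h compound treatment at 37 °C, followed by 10 min ambient incubation with luciferase detection reagent.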
# The depositor's hits bear a star; ? = inconclusive; · = no result given; [ ] = dose if it differs, or a comment. The call rests on the fitted dose curve; in most records, active means well fitted curve in the direction sought with a large enough effect; inconclusive means small, poorly fitted or top-dose-only effect, or another doubt; inactive means no such curve, though single readings can be large; an effect the other way counts as inactive or inconclusive. Potency means the concentration at half of the fitted maximal effect.
SMILES,ELG1 genotoxic,Rab9 prom act,FLuc counter,SMN2 splice up,ELG1 DNA repair,NPC1 prom act
CCN(CC(=O)Nc1ccccc1SC)Cc1nc2ccccc2c(=O)[nH]1,-3%,-17%,6%,·,4%,0%
CCOc1ccc(/C=C2/Sc3ccc(C(=O)N4CCN(C(=O)c5ccco5)CC4)cc3N(C)C2=O)cc1OC,-14%,-8%,-12%,-72%,21µM*,-19%
CCn1cc(C(=O)NCc2ccccc2)c(=O)c2cc(F)c(N3CCN(C(=O)c4ccco4)CC3)cc21,-27%,-4%,0%,-39%,16µM*,-10%
NC(=O)NC(=O)[C@H]1CCCC[C@@H]1C(=O)O,·,·,·,-15%[9.22 µM],·,·
CCn1c(SCC(=O)Nc2cc(S(=O)(=O)N3CCOCC3)ccc2OC)nnc1-c1ccncc1,0%,-6%,1%,1%,9%,1%
COc1ccc(-c2nnc(SCC(=O)Nc3ccccc3OC)o2)cc1,?,1.6µM*,27µM*,11µM*,?,2.8µM*
CCOc1ccccc1-c1nc(-c2ccc(-c3ccccc3)nc2OCC)no1,·,·,0%,1%,·,·
COC(=O)c1cc(Nc2cc(C)c3ccc(O)cc3n2)cc(C(=O)OC)c1,5%,10%,0%,·,?,0%
CC[C@H](C)[C@@H](NC(=O)O[C@H]1C(=O)c2ccc(OC)cc2O[C@@H]1c1ccc2c(c1)OCO2)C(=O)OC,·,·,·,13%,·,·
COc1cccc(C(=O)Nc2ccccc2)c1,?,?,24µM*,?,?,?
Cn1c(N/N=C/c2cc3ccccc3nc2Cl)nc2ccccc21,?,0.45µM*,0.027µM*,2.2µM*,?,1µM*
N/C(=N\OC(=O)CSc1ccccc1)c1ccccn1,?,27%,13µM*,·,?,27%
Cc1ccc(-n2c(SCC(=O)Nc3cc(S(=O)(=O)N4CCOCC4)ccc3Cl)nc3ccccc3c2=O)cc1,0%,-5%,-16%,7%,-16%,0%
CCOC(=O)c1c(C)[nH]c(C(=O)OCC(=O)NC2(C#N)CCCCC2)c1C,-2%,-2%,-1%,·,-16%,-1%
c1ccc2sc(N3CCCN(Cc4nc(-c5cnccn5)no4)CC3)nc2c1,-9%,-22%,4%,·,?,-1%
CC(C)(C)c1ccc(NC(=O)C(=O)C2C(=O)Nc3ccccc32)cc1 (stereo unspecified),0%,21%,12µM*,2%,12%,15%
CCOC(=O)CC1=NN(c2ccccc2)C(=O)C1,-2%,1%,-2%,5%,-2%,-1%
Cc1sc2nc(C)n(/N=C/N(C)C)c(=O)c2c1C,3%,1%,-2%,·,11%,3%
Cc1cccc(C)c1NC(=O)CN1C(=O)C2CC=CCC2C1=O (stereo unspecified),3%,-3%,5%,·,8%,-2%
NC(=O)COc1ccc(/C=C2\C(=O)ON=C2c2ccccc2)cc1,13%,-5%,?,·,?,-4%
CCOC(=O)N1CCN(S(=O)(=O)c2cc(OCC(=O)NC3CCCCC3)c(C)cc2Cl)CC1,-16%,-4%,-2%,-27%,18µM*,-4%
Cc1ccsc1C(=O)Nc1nc2ccccc2[nH]1,1.2µM*,0.35µM*,1.7µM*,·,?,0.63µM*
CC(C)N(C(=O)CSc1nnc(C2CC2)n1C1CC1)c1ccccc1,1%,6%,1%,·,7%,-4%
CCOc1cc(C)c(C(C)C)cc1S(=O)(=O)n1cnc(C)c1,4%,-16%,-3%,-11%,-7%,-18%
O=C(CCCc1ccccc1)NC12CC3CC(CC(C3)C1)C2,?,2.2µM*,9.5µM*,·,?,3.2µM*
SMILES,ELG1 genotoxic,Rab9 prom act,FLuc counter,SMN2 splice up,ELG1 DNA repair,NPC1 prom act
COC(=O)c1ccccc1NC(=O)c1sc(Cl)nc1C,1%,10%,?,·,24%,0%
CCc1ccc(-c2nc(SCC(=O)NCC3CCCO3)c(-c3ccc(C)cc3)[nH]2)cc1 (stereo unspecified),·,·,4%,10%,·,·
COC(=O)c1cnn(-c2ccccc2)c1N,2%,11%,-3%,·,0%,18%
COc1ccc(CCNc2cc(N3CCN(C(=O)c4ccc(C)cc4)CC3)ccc2[N+](=O)[O-])cc1OC,-11%,-34%,4%,-59%,2.1µM*,-33%
O=C(c1cc(-c2ccc(Cl)cc2)nc2ccccc12)N1CCC1,-15%,-4%,?,·,-9%,0%
O=C(c1ccncc1)c1ccc(NC(=O)c2cccs2)cc1,-5%,18%,?,-33%,?,7%
Cc1ccc(C)c(NC(=O)c2cc3ccccc3o2)c1,17%,4µM*,13µM*,·,?,?
COc1ccc(C2c3c(-c4ccccc4)n[nH]c3C(=O)N2c2ccc(C(=O)O)cc2)cc1 (stereo unspecified),8%,-1%,17µM*,·,11%,-6%
CCCOc1ccc(-c2nnn(CC(=O)N3CCCC(C)C3)n2)cc1 (stereo unspecified),0%,-2%,15µM*,·,-18%,-2%
COc1ccc(C2=Nc3cccc4cccc(c34)N2)cc1,0%,-26%,5.4µM*,4%,15%,5%
COCc1cc(C)nc2sc(C(=O)Nc3ccc(OC)cc3)c(N)c12,?,?,?,·,?,16%
Fc1cccc(/C=N/Nc2ncnc3nc[nH]c23)c1,-2%,3.5µM*,19µM*,10µM*,?,?
COCC1CCCCN1C(=O)c1cccc(OC2CCN(S(C)(=O)=O)CC2)c1 (stereo unspecified),2%,-4%,-4%,·,7%,-3%
CCCCOc1ccc(-c2nc(=S)[nH][nH]2)cc1,30%,?,?,10µM*,?,26%
O=C(CSc1nc(NS(=O)(=O)c2ccccc2)cc(=O)[nH]1)Nc1ccc(F)cc1,0%,-1%,7%,13%,?,-5%
C=C(C)C1CC=C(C)/C(=N/NC(=O)c2ccccc2[N+](=O)[O-])C1 (stereo unspecified),-7%,0%,?,-33%,?,-1%
CCOc1ccc(C(=O)Nc2cc(-c3nc4cc(OC)ccc4o3)ccc2C)cc1[N+](=O)[O-],·,·,6.7µM*,17%,·,·
CC(C)c1nnc(NC(=O)CC(=O)Nc2ccccc2C(=O)O)s1,?,3.5µM*,4.8µM*,-17%,?,2.5µM*
C=CCC(Nc1ccccc1)c1ccc(OC)c(OC)c1 (stereo unspecified),0%,1%,4%,·,?,-3%
Cc1ccc(NC(=O)C(=O)NCCCN2CCCC2=O)cc1,2.1µM*,1.4µM*,12µM*,·,?,2.2µM*
O=C(c1ccncc1)N1CCc2ccccc2C1,1%,-2%,0%,·,23%,1%
Cc1cc(C)n2nc(SCC(=O)Nc3ccc(F)cc3[N+](=O)[O-])nc2n1,1%,·,·,·,0%,·
CSc1ncccc1C(=O)OCC(=O)c1ccc(C)s1,1%,·,·,·,16%,·
Cc1c(C(=O)NC(Cc2ccccc2)c2nc3ccccc3[nH]2)cccc1[N+](=O)[O-] (stereo unspecified),-2%,2%,-14%,-3%,11%,-2%
Fc1ccccc1/C=N/Nc1nc(-c2ccccn2)nc2ccccc12,9%,-28%,9.5µM*,·,?,-24%
